Assay [1] can be described thus: NCI Yeast Anticancer Drug Screen. Data for the rad50 strain (AID 155).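 Note: 0% = growth of vehicle-only cultures of the same strain.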 The settings on record: S. cerevisiae rad50 strain growth inhibition; at 50.0 µM; active compounds read high. The essentials: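 Relative growth inhibition (compound vs vehicle) was measured in yeast with a defined repair-gene alteration.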
Assay [2] is described as follows: NCI Yeast Anticancer Drug Screen. Data for the mec2-1 strain (AID 157). The settings on record: S. cerevisiae mec2-1 strain, at 50.0 µM, active compounds read high. Summed up:
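Cells of the genetically defined mec2-1 yeast strain are incubated with test compound. Inhibition of growth is calculated against vehicle-treated controls.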

Assay [3] is described as follows: NCI Yeast Anticancer Drug Screen. Data for the sgs1 mgt1 strain (AID 161).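 Note: 0% = growth of cultures given vehicle only.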 To be noted: S. cerevisiae sgs1 mgt1 strain, at 50.0 µM, active compounds read high. The essentials:
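Mutant yeast exposed to compound; growth scored against vehicle-only wells.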

Assay [4] can be described thus: NCI Yeast Anticancer Drug Screen. Data for the cln2 rad14 strain (AID 165).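 Note: 0% = growth equal to vehicle treated cultures.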 To be noted: S. cerevisiae cln2 rad14 strain, at 50.0 µM, active compounds read high. The essentials:
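The screen exposed genetically defined yeast (cln2 rad14) to test compounds and scored growth inhibition relative to vehicle-treated controls.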

Assay [5] in a line: NCI Yeast Anticancer Drug Screen. Data for the bub3 strain (AID 167). The settings on record: S. cerevisiae bub3 mutant strain, at 50.0 µM, active compounds read high. Summed up:
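Screening used yeast with an engineered genetic alteration affecting cell cycle control. Compound-exposed cultures were compared with vehicle cultures, and reduced growth was taken as inhibition.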

A short description of assay [6]: NCI Yeast Anticancer Drug Screen. Data for the mlh1 rad18 strain (AID 175). The settings on record: S. cerevisiae mlh1 rad18 strain growth inhibition; at 50.0 µM; active compounds read high. Summed up: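 Compound-treated yeast growth, normalised to vehicle controls. Strain bears defined DNA repair mutations.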

About 79,000 compounds went through this panel and 15% of them were active in at least one assay; those are over-represented in the sample as a whole. Unmarked numbers belong to inactive results. Activity calls are given as the source filed them. Cut-off read from the data, not from the text of the source: active = growth inhibition above about 70%; inactive = the rest. Where a SMILES comes first, the peptide text is derived from it. The star is where a group is joined. Trt = c1ccc(C(c2ccccc2)(c2ccccc2)*)cc1; Cbz = O=C(OCc1ccccc1)*; Bz = O=C(c1ccccc1)*

With `CNC(=O)Nc1nnnc2ccccc12`, the growth inhibition in assay [1] is 10.1%; in assay [2] it was 1.45%; in assay [3] it was -4.05%; in assay [4], -10.6%; in assay [5], -0.15%; in assay [6] it was 13.9%.
For `O=C(Nc1nc2ncn(CCI)c2c(=O)[nH]1)c1ccccc1`, the growth inhibition in assay [1] was -8.3%; in assay [2], 6.55%; in assay [3] it was 6.1%; in assay [4], -1.4%; in assay [5], 6.7%; in assay [6] it was -14.3%.
`CCCCNC(=O)OCc1cnc(C)n1Cc1ccccc1`: the growth inhibition in assay [1] is 2.8%; in assay [2] it was -0.3%; in assay [3], 6%; in assay [4], 4.95%; in assay [5] it was 4.1%; in assay [6], 10.2%.
Take `COC(=O)C(CSC(=O)c1ccccc1)NC(=O)CNC(=O)CNC(=O)C(CCCCNC(=O)OCc1ccccc1)NC(=O)CNC(=O)C(CSC(c1ccccc1)(c1ccccc1)c1ccccc1)NC(=O)OCc1ccccc1` (stereo not given) (Cbz-C(Trt)GK(Cbz)GGC(Bz)-OMe; configuration not given here): the growth inhibition is -4.85% in assay [1]; 22.9% in assay [2]; 25.8% in assay [3]; -6% in assay [4]; -53.1% in assay [5]; 32.1% in assay [6].
Regarding `N#CC(c1ccccc1)N(CCc1ccccc1)C(=O)c1ccc(C(=O)N(CCc2ccccc2)C(C#N)c2ccccc2)cc1` (stereo not given), the growth inhibition in assay [1] was 15.2%; in assay [2], 26.9%; in assay [3] it was 7.8%; in assay [4] it was 13.8%; in assay [5], 6.6%; in assay [6], -11.3%.
Take `C/C(=N/O)c1ccc[nH]1`: the growth inhibition is -3.6% in assay [1]; 9% in assay [2]; -5.5% in assay [3]; 20.1% in assay [4]; 13.2% in assay [5]; 0.3% in assay [6].
As for `CC(=O)NC1C(OCc2ccccc2)OC(COC(=O)CCCCCCCCCCNc2ccc([N+](=O)[O-])c3[nH]c4ccccc4c(=O)c23)C(O)C1OC(C)C(=O)NC(C)C(=O)NC(CCC(N)=O)C(=O)OCc1ccccc1` (stereo not given), the growth inhibition in assay [1] was 30.7%; in assay [2] it was 9.8%; in assay [3], -3.3%; in assay [4], 14.4%; in assay [5], 6.15%; in assay [6] it was 12.9%.
Consider `Cc1ccc(C(=O)/C(C#N)=C/Nc2c(C)n(C)n(-c3ccccc3)c2=O)cc1`, for which the growth inhibition was 17% in assay [1]; 23.6% in assay [2]; 20.1% in assay [3]; 12.8% in assay [4]; 19.5% in assay [5]; 26.5% in assay [6].
On to `CCc1c(CNc2ccc(Cl)c(Cl)c2)ccc2nc(N)nc(N)c12`, for which the growth inhibition in assay [1] was 90.7% (active); in assay [2], 92.2% (active); in assay [3] it was 91.9% (active); in assay [4] it was 90% (active); in assay [5] it was 90.5% (active); in assay [6], 89.7% (active).
With `CN1C(=O)C2C(C1=O)[C@H]1c3ccccc3C=CN1[C@@H]2C(=O)c1ccccc1` (stereo not given in full), the growth inhibition in assay [1] was 13.2%; in assay [2] it was 7.7%; in assay [3] it was -0.25%; in assay [4], 0.6%; in assay [5], -3.8%; in assay [6], 10.1%.
Regarding `Cc1nc2ccc(I)cc2c(=O)n1-c1ccc(N=Cc2ccc(N(C)C)cc2)cc1`, the growth inhibition in assay [1] is 4.7%; in assay [2], 9.1%; in assay [3] it was 14.3%; in assay [4] it was 4.95%; in assay [5], -2.9%; in assay [6] it was 10.9%.
As to `Nc1ccc(CC(=O)O)cc1`, the growth inhibition is 28.6% in assay [1]; -10.7% in assay [2]; -26.4% in assay [3]; -47.2% in assay [4]; 7.25% in assay [5]; 0.05% in assay [6].
Consider `CC(=O)n1oc2c(Br)cc(Br)cc2c1=O`, for which the growth inhibition in assay [1] is -0.75%; in assay [2], 2.85%; in assay [3], 3.7%; in assay [4], -2.55%; in assay [5], -1.05%; in assay [6] it was 15.1%.
As for `CS(C)(=O)=Nc1ccc(F)cc1`, the growth inhibition is 8.9% in assay [1]; -7.6% in assay [2]; -2.3% in assay [3]; -21.7% in assay [4]; -13.1% in assay [5]; 3.25% in assay [6].
As for `S=C1Nc2ccccc2C2CC=NN12` (stereo not given), the growth inhibition in assay [1] is -1.75%; in assay [2], -4.15%; in assay [3], 10.6%; in assay [4] it was -30%; in assay [5], -44.6%; in assay [6], 29.4%.
`NCCCn1[nH]c(=O)c2cccnc2c1=O`: the growth inhibition in assay [1] was -62.9%; in assay [2], -19%; in assay [3] it was -19%; in assay [4] it was -74%; in assay [5], -3.8%; in assay [6] it was -16.3%.
As for `COc1ccc(C)cc1NC(=S)NC(=O)c1cccc2ccccc12`, the growth inhibition is -38.6% in assay [1]; 12.9% in assay [2]; 9.85% in assay [3]; -61.1% in assay [4]; 40% in assay [5]; -1.55% in assay [6].
Regarding `Clc1cccc(-c2nnc(-c3nn(-c4ccccc4)c4nc5ccccc5nc34)o2)c1`, the growth inhibition in assay [1] was -16.4%; in assay [2], -31.3%; in assay [3] it was -47.2%; in assay [4], 6.1%; in assay [5], -17.1%; in assay [6] it was -10.8%.
In the case of `c1ccc2cc3c(cc2c1)oc1cc2ccccc2cc13`, the growth inhibition is -14.1% in assay [1]; -9.05% in assay [2]; -4.8% in assay [3]; -6.1% in assay [4]; -5.7% in assay [5]; -10% in assay [6].
Regarding `CC(C)=C1C=CC=C1`, the growth inhibition was -8% in assay [1]; 0.65% in assay [2]; 1.6% in assay [3]; -5% in assay [4]; 9.4% in assay [5]; -6.95% in assay [6].

Source of the values: PubChem BioAssay (NCI).
